# Reference: PubChem BioAssay
# Values joined by “and” are separate entries in the source; they are usually repeats but may differ in a detail not shown here. Equal entries are not always repeated. Unmarked numbers belong to inactive results. Active and inactive are the calls of the source. Cut-off read from the data, not from the text of the source: active = fold change permeability below about 0.7 or above about 1.3; inactive = in between.
# Assay: modulators of brain endothelial barrier permeability, primary screen, cell-based, FITC-avidin fluorescence, HTS (AID 1963498); note: test concentration not given here
# Conditions: actives lie on both sides
row,Compound,fold change permeability
1,CCC1(C2=NCCN2)Cc2ccccc2O1 (stereo unspecified),1
2,CCCN(CCC)C1CCc2cccc(O)c2C1 (stereo unspecified),1
3,c1ccc2c(c1)OCC(C1=NCCN1)O2 (stereo unspecified),2.1 (active)
4,CC(N)[C@H](O)c1ccc(O)c(O)c1 (stereo partly specified),1
5,COC(=O)[C@@H](N)CCCN=C(N)N[N+](=O)[O-],0.9
6,Cn1cnc(CCN)c1,0.9
7,CN1CC[C@@]2(C)c3cc(O)ccc3N(C)C12 (stereo partly specified),1.3 (active)
8,C[N+](C)(C)CC(=O)O,1
9,CN1C(=O)CCS(=O)(=O)C1c1ccc(Cl)cc1 (stereo unspecified),1.3 (active)
10,CC(NC(C)(C)C)C(=O)c1cccc(Cl)c1 (stereo unspecified),1
11,O=C(CCCN1CCC2(CC1)C(=O)NCN2c1ccccc1)c1ccc(F)cc1,1
12,CC(C)(C)c1o[nH]c(=O)c1CC(N)C(=O)O (stereo unspecified),1.1
13,COc1ccc2c(c1OC)C(=O)O[C@H]2[C@@H]1c2cc3c(cc2CCN1C)OCO3,1.2
14,NN=C(N)N,1.2 and 1
15,NCC1(CC(=O)O)CCCCC1,0.9
16,CCC1(c2ccc(N)cc2)CCC(=O)NC1=O (stereo unspecified),1
17,CNCC(O)c1ccc(O)cc1 (stereo unspecified),0.7 (active)
18,CCCN1CCC[C@@H]2Cc3[nH]ncc3C[C@H]21,0.9

row,Compound,fold change permeability
1,CCCCCCCCCCCCCC(=O)O[C@@H]1[C@@H](C)[C@@]2(O)[C@@H](C=C(CO)C[C@]3(O)C(=O)C(C)=C[C@@H]23)[C@@H]2C(C)(C)[C@]12OC(C)=O,1.1
2,O=C(O)c1nn(Cc2ccc(Cl)cc2Cl)c2ccccc12,1.9 (active)
3,COc1ccc(CCNCc2ccc(OC)c3ccccc23)cc1,1.7 (active)
4,CN(c1nc2ccccc2s1)C1CCN(C[C@H](O)COc2ccc(F)c(F)c2)CC1,1.6 (active)
5,Cc1cccc(C)c1NC1=NCCCS1,1.9 (active)
6,CC[N+](CC)(CC)CC,1.1
7,NC1CCc2cc(O)c(O)cc2C1 (stereo unspecified),0.7 (active)
8,CN1[C@H]2C[C@H](OC(=O)[C@H](CO)c3ccccc3)C[C@@H]1[C@@H](O)C2,0.8
9,C#C[C@]1(O)CC[C@H]2[C@@H]3CCC4=Cc5nc6nc7ccccc7n6cc5C[C@]4(C)[C@H]3CC[C@@]21C,1.8 (active)
10,NCC(CP(=O)(O)O)c1ccc(Cl)cc1 (stereo unspecified),1
11,CC(Cc1ccc(OCC(=O)O)cc1)NCC(O)c1cccc(Cl)c1 (stereo unspecified),1
12,CC(N)Cc1c[nH]c2ccc(OCc3cccs3)cc12 (stereo unspecified),1.3 (active)
13,COC(=O)C1=CCCN(C)C1,1.2
14,O=C(N[C@H]1CN2CCC1CC2)c1ccc(Cl)cc1,1.3 (active)
15,N[C@@H]1C[C@H]1c1ccccc1,0.9
16,C=C(C)[C@H]1CN[C@H](C(=O)O)[C@H]1CC(=O)O,1.8 (active)
17,CC1=NN=C(c2ccc(N)cc2)c2cc3c(cc2C1)OCO3,1.1
18,COc1ccc(Cc2nccc3cc(OC)c(OC)cc23)cc1OC,1.2
